The values that follow come from PubChem BioAssay.

By inhibition is commonly meant the drop in the measured response relative to a control, in per cent.

Values joined by “and” are separate entries in the source; they are usually repeats but may differ in a detail not shown here. Equal values may be shown once. The source holds several records for some structures; these can differ, active in one and inactive in another. Active and inactive are the calls of the source.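 How the source made its calls, unless noted: active means inhibition at or above 50% relative to wild type and mutant plate controls; inactive means inhibition below 50%.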

Experiment [1] can be described thus: inhibitors of TNFa-induced NFkB p65 translocation, primary screen, imaging, HUVEC, MLSMR starter and 10KST1 sets (AID 438;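 active means inhibition above 20% together with a positive visual image hit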;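 further: compound added about 3h40 before a 20 min TNFalpha stimulation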;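 on inhibition: signal is the nuclear over cytoplasmic p65 intensity ratio per well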). Particulars: HUVEC TNFa-induced p65 nuclear translocation; cell count: measured here: nuclei count (cytotoxicity indicator), at 2.08 µM unless noted; inhibition: at 2 µM, stronger effect = higher value unless noted.
Experiment [2] in a line: reduction of polyQ htt aggregates in cells – imaging, exon1htt(103Q)mCFP cells, high-content imaging, primary screen (AID 483;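 active means visual image review flags a hit and inhibition of aggregation exceeds 20%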;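 further: compound exposure lasted 3 days before fixation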;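 on nuclei count: percent of the per-plate median nuclei count of sample wells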). Conditions: exon1htt(103Q)mCFP cell line, aggregate imaging, at 2 µM; inhibition of aggregation: stronger effect = higher value; nuclei count: measured here: cell count, toxicity.
A short description of experiment [3]: endothelial E-selectin expression blockers – imaging, HUVEC, immunofluorescence, MLSMR starter and 10KST1 sets, primary screen (AID 487;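 active means visually confirmed hit in the image check and inhibition above 20%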;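 on inhibition: signal is fraction of cell area covered by stained E-selectin grains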;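 on nuclei count: 100% = median nuclei count of all wells on the same plate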). Conditions: HUVEC TNFalpha-induced E-selectin immunofluorescence imaging, at 2 µM; inhibition: stronger effect = higher value; nuclei count: measured here: cell number, toxicity.
A short description of experiment [4]: Primary imaging screen for DUSP6 inhibitors that restore phospho-Erk in transfected HeLa cells, chemical complementation (AID 609;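 active means compounds giving at least 50% inhibition in the cell-based MKP-3 phosphatase rescue imaging test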;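 on inhibition: phospho-Erk level distribution per well compared with pooled transfected vehicle control wells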). Conditions: HeLa MKP-3 transfected, phospho-Erk imaging KS statistic, at 10 µM.
The target of experiment [5] is Dual specificity protein phosphatase 6 (Homo sapiens) (UniProt Q16828). The experiment is described as above. Conditions: HeLa MKP-3 transfected, phospho-Erk imaging KS statistic, at 10 µM, stronger effect = higher value.
The target of experiment [6] is Voltage-gated potassium channel subunit beta-2 (Rattus norvegicus) (UniProt P62483). Nature of the experiment: inhibitors of rat Kvbeta2 reductase activity – biochemical, NADPH fluorescence, primary screen (AID 622;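 active means fluorescence slope higher than the sample average by over 3 SD, cut at about -0.22 in these data, passing the limit was not always enough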;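 further: slope of raw intensity against log time taken from 70 to 1610 s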). Particulars: recombinant KvBeta, 4-cyanobenzaldehyde reduction, at 10 µM, stronger effect = higher value.
The target is the same in experiment [7]. Nature of the experiment: enhancers of rat Kvbeta2 NADPH turnover – biochemical, NADPH fluorescence, primary screen (AID 623;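 active means NADPH fluorescence slope more negative than the mean of all samples by about 3 SD, 99.7% confidence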;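 further: fluorescence intensity change per second fitted from 20 to 320 s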). Particulars: Recombinant KvBeta, NADPH fluorescence decrease slope, 10 min; at 10 µM; stronger effect = lower value.
For experiment [8], the target named is Alpha-2C adrenergic receptor (Homo sapiens) (UniProt P18825). Nature of the experiment: compounds altering alpha2C-coupled GIRK flux – cell-based, HEK293 alpha2C/GIRK1/2, thallium flux, primary screen (AID 624;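 active means fluorescence slope after compound addition differing from the mean of all screened samples at 99.7% confidence, in either direction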;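 further: slope of fluorescence ratio to pre-addition baseline per second over 15 to 24 s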). Conditions: thallium flux BTC fluorescence, at 10 µM, actives lie on both sides.
Experiment [9] can be described thus: inhibitors of larval lipid processing in zebrafish, primary screen, whole organism, PED6 fluorescence, gall bladder and intestine (AID 686;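 active means a full or partial loss of lipid-probe fluorescence in the fish gall bladder, intestine or both, judged by eye; inactive means no fluorescence loss, or compound toxic to the fish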;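 further: larvae 5 to 7 days old with five fish per well; signal comes from phospholipase A2 cleavage of quenched PED6 carried via bile; overnight exposure to compound and PED6 before scoring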). Conditions: Zebrafish larvae PED6 lipid processing, fluorescence scoring.
A short description of experiment [10]: loss of swimming-algae plug formation – whole organism, Chlamydomonas reinhardtii, WT vs cilia-less mutant, absorbance, 96-well, primary screen (AID 463189).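 Further: 0% = wild type cc124 cells in DMSO and 100% = ciliumless bld1 mutant cells.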 Particulars: Chlamydomonas reinhardtii gravitaxis, OD600 absorbance, 2 days; at 10 µM; stronger effect = higher value.
A short description of experiment [11]: blockers of RIG-like receptor reporter activation – cell-based, Sendai virus stimulus, luciferase, 10K MLSCN set, TLR/RLR signaling modifier project, primary screen (AID 602276;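 active means inhibition at or above 50% at 10 µM; inactive means inhibition below 50%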;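 further: firefly luciferase from ISG56 promoter only with Renilla not read in this screen; 0% = Sendai virus plus DMSO and 100% = medium plus DMSO without virus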). Particulars: HEK293 RL24 IRF3 luciferase reporter, at 10 µM, stronger effect = higher value. A general note: A reporter such as luciferase makes a cellular process visible.
Experiment [12] can be described thus: TLR3 IRF3 reporter activation blockers – cell-based, poly I:C stimulus, luciferase, 10K MLSCN set, primary screen (AID 602277;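 active means inhibition of the reporter signal at or above 50%; inactive means inhibition below 50%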). Conditions: HEK293-TLR3 RL24 IRF3 luciferase reporter, at 10 µM, stronger effect = higher value.
[13] abbreviates: measured here: cell density z-score.
The mark [14] stands for this setting: measured here: nuclear c-Myc green intensity z-score.
[15] abbreviates: measured here: nuclear pErk red intensity z-score, stronger effect = higher value.

Dual specificity protein phosphatase 6 (Homo sapiens), sequence (Q16828 whole entry, looked up): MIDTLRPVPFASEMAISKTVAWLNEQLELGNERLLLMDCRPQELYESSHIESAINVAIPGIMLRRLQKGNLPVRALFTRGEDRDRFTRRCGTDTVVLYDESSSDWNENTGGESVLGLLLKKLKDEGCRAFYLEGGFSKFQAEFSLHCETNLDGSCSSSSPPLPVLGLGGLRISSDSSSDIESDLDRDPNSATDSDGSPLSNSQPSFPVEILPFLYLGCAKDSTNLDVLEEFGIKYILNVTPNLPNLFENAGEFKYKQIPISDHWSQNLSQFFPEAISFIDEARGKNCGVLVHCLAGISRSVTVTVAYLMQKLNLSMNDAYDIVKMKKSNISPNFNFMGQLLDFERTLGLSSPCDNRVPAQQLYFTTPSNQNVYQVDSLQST
Alpha-2C adrenergic receptor (Homo sapiens), sequence (P18825 whole entry, looked up): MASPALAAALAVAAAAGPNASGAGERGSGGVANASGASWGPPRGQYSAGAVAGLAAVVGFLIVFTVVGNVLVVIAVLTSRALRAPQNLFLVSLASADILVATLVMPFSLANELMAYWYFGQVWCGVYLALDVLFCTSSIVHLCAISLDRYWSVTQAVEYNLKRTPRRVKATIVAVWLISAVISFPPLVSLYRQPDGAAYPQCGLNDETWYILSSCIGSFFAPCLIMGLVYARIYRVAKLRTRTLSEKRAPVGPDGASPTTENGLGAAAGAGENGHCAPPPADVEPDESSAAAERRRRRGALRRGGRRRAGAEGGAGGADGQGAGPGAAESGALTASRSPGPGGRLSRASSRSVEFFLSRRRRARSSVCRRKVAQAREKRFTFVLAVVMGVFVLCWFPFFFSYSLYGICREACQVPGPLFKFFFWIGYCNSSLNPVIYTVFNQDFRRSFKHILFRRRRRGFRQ
Voltage-gated potassium channel subunit beta-2 (Rattus norvegicus), sequence (P62483 whole entry, looked up): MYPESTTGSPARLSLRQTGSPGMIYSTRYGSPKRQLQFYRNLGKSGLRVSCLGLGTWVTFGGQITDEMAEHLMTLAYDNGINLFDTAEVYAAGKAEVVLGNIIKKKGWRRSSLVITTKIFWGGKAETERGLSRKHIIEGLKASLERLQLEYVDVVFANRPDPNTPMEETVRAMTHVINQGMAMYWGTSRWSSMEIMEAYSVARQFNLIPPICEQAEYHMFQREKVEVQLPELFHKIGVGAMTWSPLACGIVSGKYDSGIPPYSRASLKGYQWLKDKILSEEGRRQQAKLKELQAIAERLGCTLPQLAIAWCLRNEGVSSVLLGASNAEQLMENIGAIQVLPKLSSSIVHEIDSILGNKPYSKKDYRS

On to `O=c1[nH]c(=O)n(CCc2ccccc2)c(O)c1C=NCCN1CCNCC1`, for which the cell count in experiment [1] was determined as 554. Further, the inhibition in experiment [1] is -4% (inactive); in experiment [3] it was -30.7% (inactive); in experiment [5] it was -3.5% (inactive); in [10], -4.22% (inactive); in [11], 18.3% (inactive); in experiment [12] it was 21.6% (inactive). For the same compound, the inhibition of aggregation in [2] is -1.9% (inactive). Further, the values for the nuclei count in [2] and in [3] were 109% and 123%, respectively. For the same compound, the z-score in experiment [4] (setting [13]) is -0.452; in [4] (setting [14]), -0.273; in [4] (setting [15]), -0.327. Also, the fluorescence slope in experiment [6] was -0.348 (inactive). Besides, the NADPH fluorescence slope in [7] was 2e-05 (inactive). Also, in experiment [8], the slope is 0.0061 (inactive). In addition, the call in [9] was inactive.

In the case of `c1ccc2c3c([nH]c2c1)CNCC3`, the cell count in experiment [1] came to 485. Moreover, the inhibition was -1.2% (inactive) in [1]; -84.5% (inactive) in experiment [3]; 23.4% (inactive) in [5]; 24.5% (inactive) in experiment [10]; 4.35% (inactive) in [11]; 51.6% (active) in experiment [12]. The inhibition of aggregation in experiment [2] is 3.2% (inactive). For the same compound, the values for the nuclei count in experiment [2] and in experiment [3] were 92.7% and 114%, respectively. Further, the values for the z-score in [4] (setting [13]), in [4] (setting [14]) and in [4] (setting [15]) were 0.136, -0.573 and -0.521, respectively. The fluorescence slope in experiment [6] was -0.459 (inactive). Besides, the NADPH fluorescence slope in experiment [7] was -6.4e-05 (inactive). Besides, the slope in experiment [8] was 0.00455 (inactive).

Turning to `C[C@@]1(CO)[C@H](O)CC[C@@]2(C)[C@H]1CC[C@H]1C[C@@H]3C[C@@]12CC[C@]3(O)CO`, the cell count in [1] was determined as 629. The inhibition is -4.1% (inactive) in [1]; -34.7% (inactive) in experiment [3]; 1.48% (inactive) in experiment [5]; -7.52% (inactive) in experiment [10]; -34.2% (inactive) in experiment [11]; 49.2% (inactive) in [12]. For the same compound, the inhibition of aggregation in experiment [2] is -9.1% (inactive). Also, the figures for the nuclei count in experiment [2] and in experiment [3] were 9.1% and 113%, respectively. For the same compound, the results for the z-score in experiment [4] (setting [13]), in experiment [4] (setting [14]) and in experiment [4] (setting [15]) were 0.71, -0.0811 and -0.673, respectively. The fluorescence slope in experiment [6] is -0.469 (inactive). For the same compound, the NADPH fluorescence slope in experiment [7] is -5.6e-05 (inactive). The slope in experiment [8] was 0.00555 (inactive). The compound was classed as inactive in [9].

Compound `CCOc1ccc(-n2c(O)c(C=NCCN3CCNCC3)c(=O)[nH]c2=O)cc1` yielded a cell count in experiment [1] of 537. For the same compound, the inhibition in experiment [1] is 3.2% (inactive); in experiment [3] it was -38.9% (inactive); in experiment [5] it was -4.7% (inactive); in experiment [10] it was 8.26% (inactive); in experiment [11] it was 14.4% (inactive); in experiment [12], 22.5% (inactive). Also, the inhibition of aggregation in experiment [2] was -17.4% (inactive). Moreover, the nuclei count in [2] came out at 96.7%; in experiment [3] it was 144%. Further, the z-score was -0.956 in experiment [4] (setting [13]), -1.36 in experiment [4] (setting [14]) and 0.949 in experiment [4] (setting [15]). Moreover, the fluorescence slope in [6] is -0.351 (inactive). Besides, the NADPH fluorescence slope in experiment [7] is -8.4e-06 (inactive). The slope in experiment [8] is 0.00537 (inactive). In experiment [9], the compound was classed as inactive.

Compound `CN1C[C@H](CNC(=O)OCc2ccccc2)C[C@@H]2c3cccc4c3c(cn4C)C[C@H]21` displayed a cell count in experiment [1] of 603. Besides, the inhibition in experiment [1] is 2.7% (inactive); in experiment [3], -32.3% (inactive); in [5] it was 1.38% (inactive); in experiment [10] it was 0.679% (inactive) and 168% (active); in experiment [11], 1.55% (inactive); in [12], 23.4% (inactive). The inhibition of aggregation in experiment [2] is -59.5% (inactive). Further, the nuclei count worked out at 111% in experiment [2] and 110% in experiment [3]. Besides, the figures for the z-score in experiment [4] (setting [13]), in experiment [4] (setting [14]) and in experiment [4] (setting [15]) were -0.59, -0.701 and 1.38, respectively. The fluorescence slope in experiment [6] is -0.508 (inactive). Further, the NADPH fluorescence slope in [7] was -3.6e-06 (inactive). Further, the slope in experiment [8] is 0.0041 (inactive). Also, in experiment [9], the outcome was inactive.
